In the supplement of paper PMC11732987, “Enantioselective OTUD7B fragment discovery through chemoproteomics screening and high-throughput optimisation” (Communications Chemistry, 2025):

What was measured:
Assay in all cases: log2 ratio of Biotin-Ahx-Ub-VS probe labelling (compound/DMSO); higher = less target engagement, active = hit call of the paper (q ≤ 0.05, log2 ratio ≤ -1)
Settings in all cases: treatment time: 3 h
[1] = compound: CCC1N(CCc2sccc12)C(=O)CCl
How it was run: (§1)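 HEK293T lysate (495 µg per sample, in Tris/CHAPS/IGEPAL buffer with protease inhibitors) was treated in triplicate with compound at 50 or 200 µM or with DMSO for 3 h. It was then treated with Biotin-Ahx-Ub-VS (0.5 µM final) for 1 h. Labelled DUBs were NeutrAvidin-enriched, digested with LysC and trypsin, and run by diaPASEF LC-MS/MS. Median-normalised label-free quantities gave average log2 ratios compound/DMSO by unpaired t-test, using proteins with ≥2 unique peptides.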

[2] = compound: CN1c2ccccc2C(CS1(=O)=O)NC(=O)CCl
How it was run: as §1

[3] = compound: Cl.ClCC(=O)N1CCc2ncncc2C1
How it was run: as §1

[4] = compound: Cl.Cn1ncc2C(CCCc12)NC(=O)CCl
How it was run: as §1

[5] = compound: ClCC(=O)NC1CCOc2ccccc12
How it was run: as §1

[6] = compound: ClCC(=O)NC1CCCc2ccccc12
How it was run: (§2)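 The values are mean compound-versus-vehicle ratios derived by unpaired t-test. For 3 h, triplicate HEK293T lysate samples (495 µg each) were treated with compound at a series of concentrations or with vehicle, after which Biotin-Ahx-Ub-VS was added to 0.5 µM final for 1 h. Labelled deubiquitinases were enriched with NeutrAvidin, digested with LysC and trypsin, and analysed by diaPASEF LC-MS/MS. Ratios are log2 values from global-median-normalised Spectronaut label-free quantities, using proteins with two or more unique peptides.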

[7] = compound: ClCC(=O)N[C@@H]1CCCc2ccccc12
How it was run: as §2

[8] = compound: ClCC(=O)N[C@H]1CCCc2ccccc12
How it was run: as §2

[9] = compound: CCC1N(CCc2cc(OC)c(Cl)cc12)C(=O)CCl
How it was run: as §1

[10] = compound: CCCC1N(CCc2cc(OC)c(OC)cc12)C(=O)CCl
How it was run: as §1

[11] = compound: CN(Cc1cccc(Br)c1)C(=O)CCl
How it was run: as §1

[12] = compound: CN(Cc1cccc(OCc2ccccc2C)c1)C(=O)CCl
How it was run: as §1

[13] = compound: CN(Cc1ccccc1)C(=O)CCl
How it was run: as §1

[14] = compound: COc1ccc(CN(C)C(=O)CCl)cc1
How it was run: as §1

[15] = compound: COc1cccc(CN(CCCc2ccccc2)C(=O)CCl)c1
How it was run: as §1

[16] = compound: ClCC(=O)N1CCc2cc(Cl)c(Cl)cc2C1
How it was run: as §1

[17] = compound: ClCC(=O)N1CCc2nc(ncc2C1)-c1ccccc1
How it was run: as §1

[18] = compound: ClCC(=O)N1CCc2nocc2C1
How it was run: as §1

[19] = compound: ClCC(=O)N1CCc2scc(Br)c2C1
How it was run: as §1

[20] = compound: ClCC(=O)NC(C1CCCC1)c1cccs1
How it was run: as §1

Measured: log2 ratio of Biotin-Ahx-Ub-VS probe labelling

USP4 (UniProt Q13107)
UniProt Q13107, sequence (Q13107 whole entry): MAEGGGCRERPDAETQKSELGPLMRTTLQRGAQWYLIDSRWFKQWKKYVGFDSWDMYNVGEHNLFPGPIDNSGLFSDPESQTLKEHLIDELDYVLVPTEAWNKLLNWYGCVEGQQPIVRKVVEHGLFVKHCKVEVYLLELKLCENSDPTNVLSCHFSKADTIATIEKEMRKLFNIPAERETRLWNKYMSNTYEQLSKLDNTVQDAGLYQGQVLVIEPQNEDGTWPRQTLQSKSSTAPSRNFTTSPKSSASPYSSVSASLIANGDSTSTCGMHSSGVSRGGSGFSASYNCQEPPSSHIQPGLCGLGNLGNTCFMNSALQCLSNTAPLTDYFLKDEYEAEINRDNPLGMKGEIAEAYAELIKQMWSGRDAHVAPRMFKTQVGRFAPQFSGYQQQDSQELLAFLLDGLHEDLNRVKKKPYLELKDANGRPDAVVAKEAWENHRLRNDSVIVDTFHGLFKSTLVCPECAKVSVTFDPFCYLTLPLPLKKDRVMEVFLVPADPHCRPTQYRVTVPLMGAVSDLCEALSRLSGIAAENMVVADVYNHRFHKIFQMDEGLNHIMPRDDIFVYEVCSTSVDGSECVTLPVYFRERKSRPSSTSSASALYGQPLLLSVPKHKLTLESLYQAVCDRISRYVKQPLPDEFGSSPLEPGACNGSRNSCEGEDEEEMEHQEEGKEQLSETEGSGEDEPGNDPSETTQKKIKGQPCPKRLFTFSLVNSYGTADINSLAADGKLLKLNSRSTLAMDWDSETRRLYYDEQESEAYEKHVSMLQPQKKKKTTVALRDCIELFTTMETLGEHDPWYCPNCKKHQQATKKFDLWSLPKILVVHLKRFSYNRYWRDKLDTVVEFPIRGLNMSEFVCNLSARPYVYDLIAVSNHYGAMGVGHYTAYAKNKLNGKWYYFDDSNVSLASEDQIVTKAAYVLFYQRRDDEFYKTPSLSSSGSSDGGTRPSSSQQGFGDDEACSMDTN
active: [3]; compound concentration: 200uM -1.33 | [9]; compound concentration: 50uM -1.04 | [12]; compound concentration: 200uM -1.72 | [16]; compound concentration: 200uM -1.88 | [17]; compound concentration: 200uM -1.65 | [20]; compound concentration: 50uM -1.38
inactive: [1]; compound concentration: 50uM -0.339 | [1]; compound concentration: 200uM -0.482 | [2]; compound concentration: 50uM -0.215 | [2]; compound concentration: 200uM 0.178 | [3]; compound concentration: 50uM -0.548 | [4]; compound concentration: 50uM -0.0561 | [4]; compound concentration: 200uM 0.256 | [5]; compound concentration: 50uM 0.078 | [5]; compound concentration: 200uM -0.359 | [6]; compound concentration: 0.78uM 0.169 | [6]; compound concentration: 1.56uM 0.0194 | [6]; compound concentration: 3.13uM 0.211 | [6]; compound concentration: 6.25uM 0.184 | [6]; compound concentration: 12.5uM 0.134 | [6]; compound concentration: 25uM 0.0663 | [6]; compound concentration: 50uM -0.0777 | [6]; compound concentration: 100uM -0.146 | [6]; compound concentration: 200uM 0.149 | [7]; compound concentration: 0.78uM 0.155 | [7]; compound concentration: 1.56uM 0.0643 | [7]; compound concentration: 3.13uM 0.0496 | [7]; compound concentration: 6.25uM -0.232 | [7]; compound concentration: 12.5uM -0.312 | [7]; compound concentration: 25uM 0.121 | [7]; compound concentration: 50uM -0.0633 | [7]; compound concentration: 100uM 0.0515 | [7]; compound concentration: 200uM -0.637 | [8]; compound concentration: 0.78uM 0.0773 | [8]; compound concentration: 1.56uM 0.0727 | [8]; compound concentration: 3.13uM 0.172 | [8]; compound concentration: 6.25uM -0.243 | [8]; compound concentration: 12.5uM 0.0883 | [8]; compound concentration: 25uM -0.0943 | [8]; compound concentration: 50uM 0.0929 | [8]; compound concentration: 100uM -0.0812 | [8]; compound concentration: 200uM -0.126 | [9]; compound concentration: 200uM 0.334 | [10]; compound concentration: 50uM -0.121 | [10]; compound concentration: 200uM -0.75 | [11]; compound concentration: 50uM -0.457 | [11]; compound concentration: 200uM 0.551 | [12]; compound concentration: 50uM 0.0716 | [13]; compound concentration: 50uM -0.596 | [13]; compound concentration: 200uM -0.256 | [14]; compound concentration: 50uM -0.643 | [14]; compound concentration: 200uM 0.475 | [15]; compound concentration: 50uM 0.418 | [15]; compound concentration: 200uM -0.294 | [16]; compound concentration: 50uM 0.245 | [17]; compound concentration: 50uM 0.281 | [18]; compound concentration: 50uM -0.605 | [18]; compound concentration: 200uM 0.447 | [19]; compound concentration: 50uM 0.067 | [19]; compound concentration: 200uM -0.445 | [20]; compound concentration: 200uM -0.493

OTUB1 (UniProt Q96FW1)
UniProt Q96FW1, sequence (Q96FW1 whole entry): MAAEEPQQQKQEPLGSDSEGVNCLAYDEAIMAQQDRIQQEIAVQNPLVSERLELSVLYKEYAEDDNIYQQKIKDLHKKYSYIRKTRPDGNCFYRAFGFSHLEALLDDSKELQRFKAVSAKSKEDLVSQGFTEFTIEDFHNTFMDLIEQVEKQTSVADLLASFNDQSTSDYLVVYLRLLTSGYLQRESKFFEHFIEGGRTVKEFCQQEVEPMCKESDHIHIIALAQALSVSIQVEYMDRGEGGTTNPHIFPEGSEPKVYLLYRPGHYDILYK
inactive: [1]; compound concentration: 50uM -0.117 | [1]; compound concentration: 200uM -0.154 | [2]; compound concentration: 50uM -0.275 | [2]; compound concentration: 200uM -0.196 | [3]; compound concentration: 50uM -0.211 | [3]; compound concentration: 200uM -0.426 | [4]; compound concentration: 50uM 0.106 | [4]; compound concentration: 200uM -0.247 | [5]; compound concentration: 50uM -0.281 | [5]; compound concentration: 200uM -0.037 | [6]; compound concentration: 0.78uM -0.196 | [6]; compound concentration: 1.56uM -0.0742 | [6]; compound concentration: 3.13uM -0.226 | [6]; compound concentration: 6.25uM -0.309 | [6]; compound concentration: 12.5uM -0.314 | [6]; compound concentration: 25uM -0.147 | [6]; compound concentration: 50uM -0.404 | [6]; compound concentration: 100uM -0.172 | [6]; compound concentration: 200uM -0.492 | [7]; compound concentration: 0.78uM 0.0648 | [7]; compound concentration: 1.56uM -0.00906 | [7]; compound concentration: 3.13uM -0.216 | [7]; compound concentration: 6.25uM -0.197 | [7]; compound concentration: 12.5uM -0.122 | [7]; compound concentration: 25uM -0.199 | [7]; compound concentration: 50uM -0.236 | [7]; compound concentration: 100uM -0.0374 | [7]; compound concentration: 200uM -0.142 | [8]; compound concentration: 0.78uM -0.244 | [8]; compound concentration: 1.56uM -0.103 | [8]; compound concentration: 3.13uM -0.28 | [8]; compound concentration: 6.25uM -0.301 | [8]; compound concentration: 12.5uM -0.188 | [8]; compound concentration: 25uM -0.119 | [8]; compound concentration: 50uM -0.16 | [8]; compound concentration: 100uM -0.00187 | [8]; compound concentration: 200uM -0.123 | [9]; compound concentration: 50uM 0.198 | [9]; compound concentration: 200uM -0.422 | [10]; compound concentration: 50uM -0.107 | [10]; compound concentration: 200uM -0.0707 | [11]; compound concentration: 50uM 0.0635 | [11]; compound concentration: 200uM 0.0164 | [12]; compound concentration: 50uM -0.366 | [12]; compound concentration: 200uM 0.0592 | [13]; compound concentration: 50uM -0.0602 | [13]; compound concentration: 200uM -0.159 | [14]; compound concentration: 50uM -0.0667 | [14]; compound concentration: 200uM -0.232 | [15]; compound concentration: 50uM -0.125 | [15]; compound concentration: 200uM -0.389 | [16]; compound concentration: 50uM 0.182 | [16]; compound concentration: 200uM -0.161 | [17]; compound concentration: 50uM -0.0139 | [17]; compound concentration: 200uM -0.309 | [18]; compound concentration: 50uM -0.139 | [18]; compound concentration: 200uM -0.129 | [19]; compound concentration: 50uM 0.0181 | [19]; compound concentration: 200uM -0.0887 | [20]; compound concentration: 50uM 0.00867
